# Compound activity (PubChem)
# ERAP1 inh – human ERAP1 aminopeptidase inhibitors, primary screen, biochemical, single point, plate reader. Endoplasmic reticulum aminopeptidase 1 (Homo sapiens), Q9NZ08. recombinant ERAP1, Leu-AMC fluorescence, 60 min. inhibition, % at 10.7 µM. actives 0.15% (n = 340,000);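 active means mean replicate inhibition of at least 30%, or all replicates individually reaching that 30% level; inactive means mean below 30% and not every replicate reaching it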;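 further: 0% = neutral control wells and 100% = L-leucinethiol positive control wells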
# MLL AF4-AF9 inh – inhibitors of AF4 peptide binding to AF9, primary screen, biochemical, AlphaScreen, biotin-AF4 peptide, FLAG-AF9, single point. Protein AF-9 (Homo sapiens), P42568. actives 0.47% (n = 350,000). inhibition, % at 10 µM. AID 651704, 2012;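 active means every replicate reaching a set inhibition limit, whatever the replicate mean, cut at about 25% in these data; inconclusive means mean inhibition reaches that limit but some replicates miss it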;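 further: 0% = plate neutral control median and 100% = total signal loss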
# Target sequence (P42568 whole entry, looked up): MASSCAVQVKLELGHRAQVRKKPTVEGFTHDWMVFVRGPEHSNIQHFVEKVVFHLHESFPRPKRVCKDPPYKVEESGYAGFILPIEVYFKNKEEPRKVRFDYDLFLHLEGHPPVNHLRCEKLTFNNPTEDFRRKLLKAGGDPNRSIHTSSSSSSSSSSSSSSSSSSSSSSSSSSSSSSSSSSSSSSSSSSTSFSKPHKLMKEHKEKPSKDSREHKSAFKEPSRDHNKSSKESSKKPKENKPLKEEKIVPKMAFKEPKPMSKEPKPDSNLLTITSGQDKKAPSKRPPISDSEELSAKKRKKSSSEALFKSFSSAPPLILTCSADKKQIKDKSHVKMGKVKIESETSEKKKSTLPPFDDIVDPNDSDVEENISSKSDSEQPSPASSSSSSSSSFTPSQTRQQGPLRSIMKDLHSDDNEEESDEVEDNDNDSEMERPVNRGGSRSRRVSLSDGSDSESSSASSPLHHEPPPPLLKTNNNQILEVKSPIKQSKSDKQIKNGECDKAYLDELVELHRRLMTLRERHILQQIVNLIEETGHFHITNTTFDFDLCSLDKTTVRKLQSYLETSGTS
# FGF22 binding – binders of human FGF22 protein, primary screen, FGF22 synaptogenesis inhibitor project, biophysical, thermal shift, single point | Fibroblast growth factor 22 (Homo sapiens), Q9HCT0 | activity (Tm shift, normalised), % at 9.99 µM | recombinant FGF22 thermal shift, SYPRO orange fluorescence; percent of sucrose octasulfate shift, DMSO zero | actives 1.5% (n = 340,000);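 active means mean Tm shift, scaled 0 neutral to 100 positive control, at about 1.3% or above, every replicate too, limit read from the data; inconclusive means no clear call, values can overlap the other calls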
# DENV2 CPE rescue – inhibitors of DENV2 cytopathic effect, primary screen, cell-based, plate reader, single concentration. DENV2-infected cells, cytopathic effect rescue. CPE inhibition, % at 9.99 µM. actives 1.7% (n = 350,000); in the data active means CPE inhibition above about 20%, passing the limit was not always enough; inconclusive means no clear call, values can overlap the other calls; tested in BHK-21 cells;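 further: 0% = median of neutral control wells and 100% = median of positive control wells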
# RAD52 anneal inh – RAD52 DNA annealing inhibitors, primary screen, biochemical, FRET, single point, set 2; DNA repair protein RAD52 homolog (Homo sapiens), P43351; recombinant RAD52 DNA annealing, FRET fluorescence; inhibition, % at 18.7 µM; actives 0.46% (n = 360,000);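 active means every replicate showing at least 50% inhibition; inconclusive means mean inhibition at least 50% but not in every replicate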
# RAD52 DNA ctr – DNA-binding compounds via dye displacement, dose response, artefact control for RAD52 inhibitor project, biochemical, fluorescence polarization, cherry-pick; shares compounds with RAD52 anneal inh; Salmon sperm DNA/acridine orange FP displacement; AC50, µM; actives 8% (n = 1,000);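 active means fitted half-maximal concentration for signal loss at or below twice the highest dose tested, in every separate run, actives reach about 64 µM in these data; inconclusive means runs disagree, or flat partial signal loss, or poor fit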
# An asterisk follows results filed as active; i = inactive; ? = inconclusive; · = no result given. An excerpt weighted towards active compounds, which were near 4% of everything screened.
SMILES,ERAP1 inh,MLL AF4-AF9 inh,FGF22 binding,DENV2 CPE rescue,RAD52 anneal inh,RAD52 DNA ctr
O=C(N/N=C/c1c[nH]c2ccccc12)c1ccccc1,-0.7,-1.4,0.0,-0.6,-3.2,·
Cc1cc(=O)c(C(=O)O)nn1-c1ccccc1,-0.9,-1.1,0.2,1.9,-10.7,·
Cc1cc(C)nc(/N=C(\N)Nc2ccc(OCc3ccccc3)cc2)n1,-2.4,12.4,-0.2,·,55.1*,i
C#CCOCCOCCOCCNc1nc(N2CCN(C(=O)[C@H](CCCCN)n3cc(CN)nn3)CC2)nc(N2CCN(C(=O)[C@H](CO)n3cc([C@@H](N)C(C)C)nn3)CC2)n1,-1.7,·,-0.1,7.1,59.8*,i
Cc1ccc2sc(N(CCCN(C)C)C(=O)CN3C(=O)c4ccccc4C3=O)nc2c1C,·,15.6,-0.1,-3.1,68.9*,i
CN1CCN(CCCNC(=O)c2ccc(/C=C3\Oc4ccccc4N(Cc4ccccc4F)C3=O)cc2)CC1,14.1,2.7,-0.8,-2.5,95.8*,i
Cc1cc(OCC(=O)NC(Cc2ccc(Cl)cc2)C(=O)O)c2c(C)cc(=O)oc2c1 (stereo not drawn),15.0,1.8,0.6,-2.0,-10.1,·
CCN(CC)CCn1c(=N)n(CC(=O)c2ccc(Br)s2)c2ccccc21,1.2,10.6,0.0,-15.0,51.0*,i
CC1CCCN(CCCNC(=O)c2cc3c(Cl)nc4ccccc4c3s2)C1 (stereo not drawn),-6.4,7.8,0.0,-4.6,66.8*,39.4µM*
COc1cc2nc(Nc3ccc(C)c(C)c3)nc(N)c2cc1OC,-1.3,25.6*,-0.1,-0.9,90.5*,i
COCC(=O)Nc1ccc2c(c1)C(=O)N(C)C[C@@H](OC)[C@@H](C)CN(CCC(F)(F)F)[C@H](C)CO2,1.1,-0.4,-0.1,19.7,-3.4,·
O=C(CN1CCOCC1)NCC[C@H]1CC[C@H](NC(=O)Cc2ccccn2)[C@H](CO)O1,2.2,6.8,-0.2,-1.4,-22.9,·
C#CCOCCOCCOCCNc1nc(N2CCN(C(=O)[C@H](CCCCN)n3cc(CN)nn3)CC2)nc(N2CCN(C(=O)[C@H](CCC(=O)O)n3cc(CN)nn3)CC2)n1,-2.7,9.6,-0.4,-5.5,4.0,·
COc1ccc2c3c([nH]c2c1)[C@@H](CO)N(C(=O)C1CCC1)CC31CN(C(=O)c2ccccn2)C1,-0.9,-1.4,·,-0.4,-7.4,·
C[C@@H]1CN([C@@H](C)CO)C(=O)Cc2cc(NC(=O)NC3CCCCC3)ccc2O[C@H]1CN(C)Cc1ccc(C(F)(F)F)cc1,-0.3,1.2,0.1,1.5,23.1,·
O=C(c1ccccc1F)N1C[C@H]2[C@@H](c3ccccc31)[C@@H](CO)N2C(=O)c1ccccc1,3.3,-2.7,0.2,-2.5,-6.1,·
CO[C@H]1CN(C)C(=O)c2ccc(NC(=O)C3CC3)cc2OC[C@H](C)N(CC2CCCC2)C[C@H]1C,1.4,-0.6,0.2,?,14.2,·
COc1ccc(CN(C)C[C@H]2Oc3ccc(NS(=O)(=O)c4ccc(F)cc4)cc3CC(=O)N([C@H](C)CO)C[C@@H]2C)cc1,-0.9,-3.1,-0.2,-5.7,12.4,·
O=C1CCCCC1,-6.9,·,0.0,1.1,91.0*,i
Oc1ccc(C[C@H]2CNC(=S)N2CC2CCCN2C[C@H](Cc2ccc(O)cc2)N2C[C@H](Cc3ccc(O)cc3)N(CC3CCCCC3)C2=S)cc1 (stereo partly drawn),·,1.4,-0.1,-7.0,55.0*,i
COc1ccccc1CN1[C@@H](CO)[C@@H](c2ccccc2)C12CN(C(=O)c1ccccn1)C2,-8.9,-1.8,-0.1,5.3,-13.5,·
COc1ccc(Cl)c2sc(N(CCN(C)C)C(=O)c3ccc4c(c3)OCCO4)nc12,-1.2,13.8,-0.6,7.5,91.0*,i
C=C(Br)CN1[C@@H](Cc2ccccc2)[C@H](O)[C@@]23C=C[C@@H](C[C@@H]2S1(=O)=O)O3,·,1.0,0.7,14.4,-9.1,·
CO[C@@H]1CN(C)C(=O)c2cc(NC(=O)C3CC3)ccc2OC[C@@H](C)N(Cc2ccccc2)C[C@@H]1C,0.3,-0.9,-0.1,3.1,10.5,·
Nc1ccc(CCn2ccnc2)cc1,0.1,10.8,-0.1,-1.0,50.7*,i
SMILES,ERAP1 inh,MLL AF4-AF9 inh,FGF22 binding,DENV2 CPE rescue,RAD52 anneal inh,RAD52 DNA ctr
CN1CCN(CCCNC(=O)c2cc3c(=O)n(C)c4ccccc4c3s2)CC1,7.2,-3.8,0.0,4.9,62.3*,i
NC(N)=Nc1cc2ccccc2c2ccccc12,0.9,5.0,-0.2,3.4,55.9*,i
CCS(=O)(=O)N[C@H]1C=C[C@@H](CC(=O)N2CCCCC2)O[C@H]1CO,0.4,-3.1,-0.1,5.4,-14.2,·
O=C(C[C@@H]1CC[C@H](NC(=O)c2ccncc2)[C@H](CO)O1)Nc1ccccc1,3.2,-1.1,0.0,-4.8,-9.0,·
C[C@H](CO)N1C[C@H](C)[C@@H](CN(C)Cc2ccc3c(c2)OCO3)OCCCC[C@H](C)Oc2ccc(NS(=O)(=O)c3cccs3)cc2C1=O,·,·,-0.2,-6.1,·,·
CN1CCN(c2cc(-c3cc(O)c4ncccc4c3)ccn2)CC1,-3.0,83.9*,0.0,-5.3,106.9*,i
Cc1ccc(C)n1-c1nnc(N2CCC(C(=O)N3CCN(C)CC3)CC2)s1,·,5.5,0.4,-0.8,55.8*,i
NCc1ccc(OCCCN2CCC(C(O)(C3=CCCC3)c3ccccc3)CC2)cc1 (stereo not drawn),-1.5,·,-0.2,3.1,67.1*,i
CC[C@H](C)Cc1cn([C@@H](CCCN=C(N)N)C(=O)NCCCCCCCCCCC(=O)N2CCNCC2)nn1,2.5,-28.5,-0.3,-13.0,52.0*,i
C[C@@H](c1ccccc1)N1C[C@H](COCc2ccccc2)Oc2cc(N3CC[C@H](N(C)C)C3)ccc2S1(=O)=O,15.6,25.9*,0.0,?,51.8*,i
COc1ccc2nc(NCCNC(=S)NCCCN3CCOCC3)c(C#N)cc2c1,11.2,-4.7,0.1,-6.9,69.7*,i
O=C(Nc1cc(F)ccc1F)N[C@H]1CC[C@@H](CCn2cc(C3CC3)nn2)O[C@@H]1CO,1.5,-2.0,0.0,-0.7,-9.1,·
CCCC#Cc1ccc2c(c1)O[C@@H](CN(C)C(=O)COC)[C@@H](C)CN([C@H](C)CO)S2(=O)=O,-0.1,1.5,0.4,12.3,7.9,·
COc1ccc(S(=O)(=O)N2C[C@@H](O)COC[C@@H]3O[C@H](CC(=O)NCCCN(C)C)CC[C@H]32)cc1,2.6,-0.9,-0.6,11.6,12.0,·
O=C(NCCCN1CCCC1)c1ccc2c(c1)N(Cc1cccc(Cl)c1)C(=O)c1ccccc1S2=O (stereo not drawn),-1.3,7.3,0.1,0.3,67.3*,i
